Here are results for 40 molecules from PubChem BioAssay (NCI).

Several values for one entry are separate records, joined by “and”; a condition that tells them apart may be missing. Equal values may be shown once. This is part of a sample that, as a whole, favours compounds with a hit. Of some 83,000 tested, about 20% had one in any assay.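 Cell lines were cultured in 96-well plates, exposed to a single compound concentration, and assessed for percent growth 48 hours later.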 Activity calls are given as the source filed them. The calls were made as follows: active = growth percent below 10; inactive = the rest.

The subject of the assay is MDA-MB-468 breast. In words: NCI-60 one-dose screen, 48 h (100 = growth as untreated, 0 = no growth, -100 = all killed). The conditions noted are these: 10 µM unless noted.
Take `Cc1ccc(C2=Nc3c(ccc4c(C)c(C)c(=O)oc34)OC2)cc1`: the growth was 113% (inactive).

Consider `Cl.Fc1c[c-]c(-c2ccccn2)c(F)c1.[Pt].c1ccc([PH+](CC[PH+](c2ccccc2)c2ccccc2)c2ccccc2)cc1`, for which the growth is -79.2% (active).

`Cc1ccc2c(/C=C/C(=O)c3cc(CN4CCOCC4)c(O)c4nc(C)ccc34)cc(CN3CCOCC3)c(O)c2n1`: the growth was -40.4% (active).

For `O=C(Nc1ccc(Oc2cccc(Cl)c2)c(Cl)c1)c1cnccn1`, the growth is 0.426% (active).

Turning to `CC(C)CNCC(O)COc1ccc(C(C)(C)c2ccc(OCC(O)CNCC(C)C)cc2)cc1` (stereo not given), the growth was 62.5% (inactive).

On to `COc1ccccc1N1C(=N)S/C(=C\c2ccc(OCc3ccccc3F)cc2)C1=O`, for which the growth is 5.85% (active).

As to `C[n+]1cc2c3c(ccc2c2ccc4cc5c(cc4c21)OCO5)OCO3`, the growth is -93.7% (active).

`Cc1ccc(S(=O)(=O)Oc2ccc3c4c(c(=O)oc3c2)CCCCC4)cc1`: the growth was 35.5% (inactive).

As to `COc1cc(NC(=O)c2cc3ccccc3nc2Nc2ccc(F)cc2)cc(OC)c1OC`, the growth was -0.996% (active).

`NC(=O)c1cc(I)ccc1NC(=O)COc1ccc(Cl)cc1Cl`: the growth is 71.7% (inactive).

As to `C=CCn1c(SCC(=O)Nc2ccc(C(=O)/C=C/c3cc(OC)c(OC)c(OC)c3)cc2)nnc1-c1cc(-c2ccc(S(C)(=O)=O)cc2)nc2ccccc12`, the growth was 88.8% (inactive).

`Cc1[nH]ccc2cc3nc4ccccc4c3cc12`: the growth was 10.7% (inactive).

`O=C(Nc1ccncc1)C(=O)c1cn(S(=O)(=O)c2cccc3ccccc23)c2ccccc12`: the growth was 19.5% (inactive).

As for `O=C(Nc1cccc(C(F)(F)F)c1)Oc1ccc(Cl)c2cccnc12`, the growth was -27.2% (active).

For the molecule `O=C(Nc1ccc(OS(=O)(=O)Cc2ccccc2)cc1)C12CC3CC(CC(C3)C1)C2`, the growth is 66.6% (inactive).

`N#CC1=C(N)Oc2ccc3ccccc3c2C1c1ccc([N+](=O)[O-])cc1` (stereo not given): the growth is 66.7% (inactive).

`CCOc1ccc(N2C(N)=NC(N)=NC2(C)C)cc1`: the growth was -0.227% (active) and 56.3% (inactive).

Turning to `O=C(NCc1ccco1)C1CN(c2ccc(Cl)cc2)N(c2ccc(Cl)cc2)C1=O` (stereo not given), the growth is 42.4% (inactive).

With `Cc1cccc(C)c1NCc1nnc(-c2ccc(O)cc2)o1`, the growth is 96.2% (inactive).

As to `CCC(C)(C)C(=O)O[C@H]1C[C@@H](C)C=C2C=C[C@H](C)[C@H](CC[C@@H]3CC=CC(=O)O3)[C@H]21`, the growth is 52.1% (inactive).

Take `C[C@@H]1CN(c2ccc3ncc(C#Cc4cncc(C(=O)Nc5ccc(CN6CCN(C)CC6)c(C(F)(F)F)c5)c4)n3n2)C[C@H](C)O1`: the growth was -76.7% (active).

As to `COc1cccc2c1Cc1ccccc1-2`, the growth was 99% (inactive).

With `CCCCCOc1ccc(C(=O)/C(Br)=C/C(=O)O)cc1`, the growth is 89.2% (inactive).

Regarding `NC(=O)c1ccc(-c2cccc3c(=O)nc(N4CCOCC4)oc23)cc1`, the growth was 105% (inactive).

In the case of `CC(C)CSc1nc(NN)c(C#N)c(-c2ccccc2)n1`, the growth is 98.2% (inactive).

Consider `CC1(C)C2CCC1(C)C1(C2)OCCS1` (stereo not given), for which the growth is 89.8% (inactive).

Take `CCOc1cc2ncc(C#N)c(Nc3ccc(OCc4cccc(F)c4)c(Cl)c3)c2cc1NC(=O)CC1CCSS1` (stereo not given): the growth was -5.09% (active).

Consider `Cc1ccc2c(c1)C(=O)c1c-2c(OCCCN(C)C)nc2ccccc12`, for which the growth is 28.9% (inactive).

On to `CCCCCCCCn1ccc2cc(NC(=O)Cn3cc(CN4CCCCCC4)nn3)ccc21`, for which the growth is -67.2% (active).

On to `O=[N+]([O-])c1ccc(CO)cc1`, for which the growth was 0.448% (active).

Regarding `C=C1C(=O)O[C@H]2[C@H](O)[C@@H](C)CCC/C(C)=C/CC[C@@]3(C)O[C@@H]3C[C@@H]12`, the growth was 61.4% (inactive).

`O=C1Nc2ccc(F)cc2/C1=C\C(=O)c1ccc(NS(=O)(=O)c2ccccc2)cc1`: the growth was 90.3% (inactive).

With `COc1ccc(/C=C2/C(=O)N=C3N2NC(c2ccccc2)=CN3c2ccccc2)cc1`, the growth is 88.9% (inactive).

For `Oc1ccc(Cl)cc1Cc1cc(Cl)cc(Cl)c1O`, the growth was 18.4% (inactive).

For the molecule `C[C@]12C[C@H](O)[C@H]3[C@@H](CCC4=CC(=O)CC[C@@]43C)[C@@H]1CC[C@@H]2C(=O)CO`, the growth was 84.4% (inactive).

On to `C/C(=C(/c1ccc(Cl)cc1)c1ccc(OCCN2CCCC2)cc1)c1ccccc1`, for which the growth is 62.4% (inactive).

Take `S=c1nc(-c2ccccn2)c(-c2ccccn2)n[nH]1`: the growth was 108% (inactive).

On to `COc1ccc2ccccc2c1/C=N/N1CCCCC1`, for which the growth is 113% (inactive).

Turning to `CCOC(=O)c1c2c(n(-c3ccc(C#N)cc3)c1-c1ccccc1)C=CCC2`, the growth is 88.9% (inactive).

For the molecule `CC/C(=C(\c1ccc(OCCN2CCCCCCC2)cc1)c1ccc(OC(=O)C2CCCCC2)cc1)c1ccc(Cl)cc1`, the growth was 114% (inactive).
